Inconclusive results are not listed. Calls of active or inactive are those of the source. The call rests on the fitted dose curve.
How the values were obtained:
[1] = molecular target: Acetylcholinesterase (Homo sapiens) (UniProt P22303); assay: Acetylcholinesterase (AChE) small molecule antagonists: colormetric cell-based qHTS assay (AID 1347395); settings: SH-SY5Y cells AChE activity, colorimetric (Ellman); series mostly up to 115 µM; further: nearly all actives have a fitted effect of over 30% in size; further: potency means the concentration at half of the fitted maximal effect
In short: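 Colorimetric readout: DTNB quantifies thiocholine from acetylthiocholine hydrolysed by endogenous AChE of SH-SY5Y cells (2,000/well, plated overnight). Compound pretreatment 30 min, substrate incubation 90 min, both 37 C.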

[2] = molecular target: Acetylcholinesterase (Homo sapiens) (UniProt P22303); assay: Acetylcholinesterase (AChE) small molecule antagonists: enzyme-based qHTS assay (AID 1347397); settings: Potency: AChE enzyme activity inhibition; outcome: AChE enzyme activity inhibition; series mostly up to 115 µM; further: nearly all actives have a fitted effect of over 55% in size; further: potency means the concentration at half of the fitted maximal effect
In short: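 Colorimetric DTNB readout of acetylthiocholine hydrolysis, 10 min at room temperature, after 30 min room-temperature exposure of 50 mU/mL recombinant human enzyme to compound; DMSO vehicle control.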

[3] = molecular target: Acetylcholinesterase (Homo sapiens) (UniProt P22303); assay: Acetylcholinesterase (AChE) small molecule antagonists: fluorescence cell-based qHTS assay (AID 1347398); settings: SH-SY5Y cells; Potency: AChE activity; outcome: AChE activity; series mostly up to 115 µM; further: nearly all actives have a fitted effect of over 50% in size; further: potency means the concentration at half of the fitted maximal effect
In short: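 Cellular AChE activity read as thiocholine from acetylthiocholine hydrolysis, detected by Thiolite Green fluorescence at 490/520 nm after 40 min at room temperature. Compounds were pre-incubated 30 min at 37 C on adherent SH-SY5Y cells.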

[4] = molecular target: Acetylcholinesterase (Homo sapiens) (UniProt P22303); assay: Acetylcholinesterase (AChE) small molecule antagonists: enzyme-based qHTS assay with human liver microsomes (AID 1347399); settings: Potency: qHTS inhibition; outcome: qHTS inhibition; series mostly up to 115 µM; further: nearly all actives have a fitted effect of over 60% in size
In short: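 Recombinant human AChE (50 mU/mL in the enzyme mix) and human liver microsomes (0.25 mg/mL final) were preincubated with compound and NADPH (0.25 mg/mL final) for 30 min at 37 C. Acetylthiocholine/DTNB was then added; thiocholine was read colorimetrically after 10 min at room temperature.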
On the % scale 0 is the no-effect control and ±100 the full control effect.

Chain of Acetylcholinesterase (Homo sapiens) (P22303 whole entry, looked up): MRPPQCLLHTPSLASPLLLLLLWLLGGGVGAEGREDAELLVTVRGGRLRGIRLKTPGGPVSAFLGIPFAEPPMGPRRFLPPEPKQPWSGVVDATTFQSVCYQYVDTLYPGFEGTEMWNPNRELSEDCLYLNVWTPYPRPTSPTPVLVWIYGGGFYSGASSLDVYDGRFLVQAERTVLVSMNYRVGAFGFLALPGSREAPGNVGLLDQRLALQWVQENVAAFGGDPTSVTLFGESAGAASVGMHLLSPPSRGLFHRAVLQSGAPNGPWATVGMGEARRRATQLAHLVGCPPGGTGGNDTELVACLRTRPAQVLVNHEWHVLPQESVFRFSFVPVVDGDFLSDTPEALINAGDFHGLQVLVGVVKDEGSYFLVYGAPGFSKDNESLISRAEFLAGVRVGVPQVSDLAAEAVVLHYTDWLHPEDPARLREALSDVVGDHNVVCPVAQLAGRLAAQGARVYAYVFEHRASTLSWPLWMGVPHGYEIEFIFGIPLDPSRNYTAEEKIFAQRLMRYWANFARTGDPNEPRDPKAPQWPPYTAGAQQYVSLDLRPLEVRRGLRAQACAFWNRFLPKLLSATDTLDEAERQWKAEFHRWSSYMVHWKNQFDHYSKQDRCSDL

COc1nc(C)nc(N)n1
inactive: Potency [1] | Potency [2] | Potency [3] | Potency [4]

CC(C)(CO)[N+](=O)[O-]
inactive: Potency [1] | Potency [2] | Potency [3] | Potency [4]

O=C1C(CCS(=O)c2ccccc2)C(=O)N(c2ccccc2)N1c1ccccc1 (configuration not stated)
inactive: Potency [1] | Potency [2] | Potency [3] | Potency [4]

CCCCCCCCO
inactive: Potency [1] | Potency [2] | Potency [3] | Potency [4]

NC(=O)c1ccccc1Cl
inactive: Potency [1] | Potency [2] | Potency [3] | Potency [4]

CCc1ccccc1O
inactive: Potency [1] | Potency [2] | Potency [3] | Potency [4]

C=CCc1ccc(OC)c(OC)c1
inactive: Potency [1] | Potency [2] | Potency [3] | Potency [4]

CCOCCOCCOCCO
inactive: Potency [1] | Potency [2] | Potency [3] | Potency [4]

Nc1c(S(=O)(=O)O)cc(Br)c2c1C(=O)c1ccccc1C2=O
inactive: Potency [1] | Potency [2] | Potency [3] | Potency [4]

c1cc[c]([Bi]([c]2ccccc2)[c]2ccccc2)cc1
inactive: Potency [1] | Potency [2] | Potency [3] | Potency [4]

O=C(O)C(=O)O
inactive: Potency [1] | Potency [2] | Potency [3] | Potency [4]

C=CC(=O)OCC(CO)(COCC(COC(=O)C=C)(COC(=O)C=C)COC(=O)C=C)COC(=O)C=C
inactive: Potency [1] | Potency [2] | Potency [3] | Potency [4]

O=c1[nH]c(=O)n([C@H]2C[C@H](O)[C@@H](CO)O2)cc1Br
inactive: Potency [1] | Potency [2] | Potency [3] | Potency [4]

CCn1c2ccccc2c2cc([N+](=O)[O-])ccc21
inactive: Potency [1] | Potency [2] | Potency [3] | Potency [4]

C=CC(=O)NC(C)C
inactive: Potency [1] | Potency [2] | Potency [3] | Potency [4]

CCCCC(CC)C(=O)O (configuration not stated)
inactive: Potency [1] | Potency [2] | Potency [3] | Potency [4]

C=C(C)C(N)=O
inactive: Potency [1] | Potency [2] | Potency [3] | Potency [4]

CCCCCCC(C)OC(=O)COc1nc(F)c(Cl)c(N)c1Cl (configuration not stated)
inactive: Potency [1] | Potency [2] | Potency [3] | Potency [4]

CCc1cc(Cc2cc(CC)cc(C(C)(C)C)c2O)c(O)c(C(C)(C)C)c1
inactive: Potency [1] | Potency [2] | Potency [3] | Potency [4]

Nc1ccc(C(=O)N2CC3CC(CN(Cc4ccccc4)C3)C2)cc1
inactive: Potency [1] | Potency [2] | Potency [3] | Potency [4]

O=c1cc[nH]cc1
inactive: Potency [1] | Potency [2] | Potency [3] | Potency [4]

CC(=O)C(C)O (configuration not stated)
inactive: Potency [1] | Potency [2] | Potency [3] | Potency [4]

C[CH2][Ge]([Cl])([CH2]C)[CH2]C
inactive: Potency [1] | Potency [2] | Potency [3] | Potency [4]

CCCC(CCC)(C(=O)OCC)C(=O)OCC
inactive: Potency [1] | Potency [2] | Potency [3] | Potency [4]

O=Cc1ccc(CO)o1
inactive: Potency [1] | Potency [2] | Potency [3] | Potency [4]

O=[N+]([O-])c1ccc(O)c2ncccc12
inactive: Potency [1] | Potency [2] | Potency [3] | Potency [4]

CC(C)(O)c1coc(S(=O)(=O)NC(=O)Nc2c3c(cc4c2CCC4)CCC3)c1
inactive: Potency [1] | Potency [2] | Potency [3] | Potency [4]

CC1(C)OC(=O)NC1=O
inactive: Potency [1] | Potency [2] | Potency [3] | Potency [4]

O=C(O)c1cccc(O)c1
inactive: Potency [1] | Potency [2] | Potency [3] | Potency [4]

O=C(O)c1ccc2cc(C(=O)O)ccc2c1
inactive: Potency [1] | Potency [2] | Potency [3] | Potency [4]

CCCNC(C)(C)COC(=O)c1ccccc1
inactive: Potency [1] | Potency [2] | Potency [3] | Potency [4]

CC(=O)[C@@]1(O)CC[C@H]2[C@@H]3C[C@H](C)C4=CC(=O)C=C[C@]4(C)[C@@]3(F)[C@@H](O)C[C@@]21C
inactive: Potency [1] | Potency [2] | Potency [3] | Potency [4]

COc1cccc(OC)c1C(=O)N[C@@H]1C(=O)N2[C@@H]1SC(C)(C)[C@@H]2C(=O)O
inactive: Potency [1] | Potency [2] | Potency [3] | Potency [4]

CC(=O)OC(C(=O)c1ccccc1)c1ccccc1 (configuration not stated)
inactive: Potency [1] | Potency [2] | Potency [3] | Potency [4]

COc1ccc(C(=O)c2ccc(C)cc2)c(O)c1
inactive: Potency [1] | Potency [2] | Potency [3] | Potency [4]

NCCCN(CCO)CCO
inactive: Potency [1] | Potency [2] | Potency [3] | Potency [4]

O=S(=O)(O)c1ccc2cc(O)ccc2c1
inactive: Potency [1] | Potency [2] | Potency [3] | Potency [4]

COC(=O)/C=C(\C)CCC=C(C)C
inactive: Potency [1] | Potency [2] | Potency [3] | Potency [4]

CCC/C=C(\C=O)CC
inactive: Potency [1] | Potency [2] | Potency [3] | Potency [4]

O=C(O)CNCC(=O)O
inactive: activity, negative = inhibition [1] 1.88% [at 10.5 µM] | activity change, negative = inhibition [2] -0.541% [at 10.5 µM] | activity change, negative = inhibition [3] -0.972% [at 10.5 µM] | activity change, negative = inhibition [4] -0.995% [at 10.5 µM]

CCCCC(CC)COS(=O)(=O)O (configuration not stated)
inactive: Potency [1] | Potency [2] | Potency [3] | Potency [4]

O=C=Nc1ccc(Cc2ccc(N=C=O)cc2)cc1
inactive: Potency [1] | Potency [2] | Potency [3] | Potency [4]

CCN(CCC#N)c1ccc(N=Nc2ccc([N+](=O)[O-])cc2)cc1
inactive: Potency [1] | Potency [2] | Potency [3] | Potency [4]

CC(=O)OCCC(C)C
inactive: Potency [1] | Potency [2] | Potency [3] | Potency [4]

CCO[Si](OCC)(OCC)c1ccccc1
inactive: Potency [1] | Potency [2] | Potency [3] | Potency [4]

O=C(Oc1ccccc1)c1ccccc1
inactive: Potency [1] | Potency [2] | Potency [3] | Potency [4]

O=C(Cl)c1ccc(C(=O)Cl)cc1
inactive: Potency [1] | Potency [2] | Potency [3] | Potency [4]

O[C@@H]1CO[C@H]2[C@@H]1OC[C@@H]2O
inactive: Potency [1] | Potency [2] | Potency [3] | Potency [4]

CCCCCCCCCCCCO
inactive: Potency [1] | Potency [2] | Potency [3] | Potency [4]

Cc1ccc(S(=O)(=O)N=C=O)cc1
inactive: Potency [1] | Potency [2] | Potency [3] | Potency [4]

CCOc1ccc2nc(S(N)(=O)=O)sc2c1
inactive: Potency [1] | Potency [2] | Potency [3] | Potency [4]

O=C(O)c1cc(=O)[nH]c(=O)[nH]1
inactive: Potency [1] | Potency [2] | Potency [3] | Potency [4]

C=CCOC(=O)CCC1CCCCC1
inactive: Potency [1] | Potency [2] | Potency [3] | Potency [4]

CC(N)CN (configuration not stated)
inactive: Potency [1] | Potency [2] | Potency [3] | Potency [4]

CN1CN(C)CN(C)C1
inactive: Potency [1] | Potency [2] | Potency [3] | Potency [4]

COc1ccccc1N1CCN(CC(O)COc2cccc3ccccc23)CC1 (configuration not stated)
inactive: Potency [1] | Potency [2] | Potency [3] | Potency [4]

CC1=CCC(O)(C(C)C)CC1 (configuration not stated)
inactive: Potency [1] | Potency [2] | Potency [3] | Potency [4]

CCCCOC(=O)c1ccc(N)cc1
inactive: Potency [1] | Potency [2] | Potency [3] | Potency [4]

Cc1cccc(C)c1NC(=O)CN1CCCCCC1
inactive: Potency [1] | Potency [2] | Potency [3] | Potency [4]

CC(=O)O[C@]1(C(C)=O)CC[C@H]2[C@@H]3C=C(Cl)C4=CC(=O)[C@@H]5C[C@@H]5[C@]4(C)[C@H]3CC[C@@]21C
inactive: Potency [1] | Potency [2] | Potency [3] | Potency [4]

Cc1sccc1Br
inactive: Potency [1] | Potency [2] | Potency [3] | Potency [4]

O=C1C(c2[nH]c3ccc(S(=O)(=O)O)cc3c2O)=Nc2ccc(S(=O)(=O)O)cc21
inactive: Potency [1] | Potency [2] | Potency [3] | Potency [4]

CC(C)C(=O)Nc1cccc(C(F)(F)F)c1
inactive: Potency [1] | Potency [2] | Potency [3] | Potency [4]

NC(=O)c1ccc([N+](=O)[O-])cc1Cl
inactive: Potency [1] | Potency [2] | Potency [3] | Potency [4]

NC(=O)N(O)[C@@H]1C=C[C@H](Oc2cccc(Oc3ccc(F)cc3)c2)C1
inactive: Potency [1] | Potency [2] | Potency [3] | Potency [4]

CC(C)(C)c1n[nH]c(=O)n(N)c1=O
inactive: Potency [1] | Potency [2] | Potency [3] | Potency [4]

Cc1cc(NC(=O)C(=O)O)cc(C)c1Oc1ccc(O)c2c1CCC2
inactive: Potency [1] | Potency [2] | Potency [3] | Potency [4]

Cc1ccc2c(Cl)cc(Cl)c(O)c2n1
inactive: Potency [1] | Potency [2] | Potency [3] | Potency [4]

O=C(Nc1ccc(Cl)c(Cl)c1)C1CC1
inactive: Potency [1] | Potency [2] | Potency [3] | Potency [4]

Sc1nc(S)nc(S)n1
inactive: Potency [1] | Potency [2] | Potency [3] | Potency [4]

CCOC(=O)CC(CC(=O)OCC)(OC(C)=O)C(=O)OCC
inactive: Potency [1] | Potency [2] | Potency [3] | Potency [4]

CC/C=C\CC1=C(C)CCC1=O
inactive: Potency [1] | Potency [2] | Potency [3] | Potency [4]

O=C(OCCOCCO)c1ccccc1Nc1cccc(C(F)(F)F)c1
inactive: Potency [1] | Potency [2] | Potency [3] | Potency [4]

CCN=C1C=CC(=C(c2ccc(N(CC)CC)cc2)c2ccc(N(CC)CC)cc2)c2ccccc21
active: Potency [1] 62.9 µM | Potency [2] 19.9 µM | Potency [3] 39.7 µM
inactive: Potency [4]

CC1=NN(c2cc(S(=O)(=O)O)ccc2Cl)C(=O)C1N=Nc1ccccc1 (configuration not stated)
inactive: Potency [1] | Potency [2] | Potency [3] | Potency [4]

CO[Si](C)(C)OC
inactive: Potency [1] | Potency [2] | Potency [3] | Potency [4]

CCC(CO)(CO)CO
inactive: Potency [1] | Potency [2] | Potency [3] | Potency [4]

FC(F)(F)C(F)(F)C(F)(F)C(F)(F)C(F)(F)C(F)(F)C(F)(F)C(F)(F)C(F)(F)C(F)(F)F
inactive: activity, negative = inhibition [1] 0.771% [at 10.5 µM] | activity change, negative = inhibition [2] 1.63% [at 10.5 µM] | activity change, negative = inhibition [3] 1.44% [at 10.5 µM] | activity change, negative = inhibition [4] 1.12% [at 10.5 µM]

Reference: PubChem BioAssay (Tox21)
